# Assay results: paper PMC7826789 (International Journal of Molecular Sciences, 2021)
# Tests used:
# Details in all cases: Compound Concentration (nM):1000
# CSNK2A2 = system: CSNK2A2
# CTK = system: T1, CTK
# T1 construct: gene MATK
# DAPK1 = system: DAPK1
# DAPK2 = system: DAPK2
# DAPK3 = system: DAPK3
# DCAMKL1 = system: T2, DCAMKL1
# T2 construct: gene DCLK1
# DCAMKL2 = system: T3, DCAMKL2
# T3 construct: gene DCLK2
# DCAMKL3 = system: T4, DCAMKL3
# T4 construct: gene DCLK3
# DDR1 = system: DDR1
# DDR2 = system: DDR2
# DLK = system: T5, DLK
# T5 construct: gene MAP3K12
# DMPK2 = system: T6, DMPK2
# T6 construct: gene CDC42BPG
# DMPK = system: DMPK
# DRAK1 = system: T7, DRAK1
# T7 construct: gene STK17A
# DRAK2 = system: T8, DRAK2
# T8 construct: gene STK17B
# DYRK1A = system: DYRK1A
# DYRK1B = system: DYRK1B
# DYRK2 = system: DYRK2
# EGFR(E746-A750del) = system: EGFR(E746-A750del)
# EGFR(G719C) = system: EGFR(G719C)
# 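Further: KINOMEscan scanMAX binding as percent activity remaining versus control; lower means stronger binding.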
SMILES,Percent Control (CSNK2A2),Percent Control (CTK),Percent Control (DAPK1),Percent Control (DAPK2),Percent Control (DAPK3),Percent Control (DCAMKL1),Percent Control (DCAMKL2),Percent Control (DCAMKL3),Percent Control (DDR1),Percent Control (DDR2),Percent Control (DLK),Percent Control (DMPK2),Percent Control (DMPK),Percent Control (DRAK1),Percent Control (DRAK2),Percent Control (DYRK1A),Percent Control (DYRK1B),Percent Control (DYRK2),Percent Control (EGFR(E746-A750del)),Percent Control (EGFR(G719C))
COc1ccc2cc(-c3c(-c4ccncc4)nc(-c4ccc(S(C)(=O)=O)cc4C)n3C)ccc2c1 [SB-633825],79%,62%,96%,88%,82%,71%,85%,89%,2%,58%,84%,41%,100%,93%,79%,77%,100%,70%,57%,66%
COc1cc(C=NNc2ncnc3c2cnn3-c2ccccc2)ccc1O [GW513184X],5.6%,100%,100%,100%,100%,90%,100%,100%,100%,100%,96%,100%,100%,83%,71%,53%,66%,28%,26%,58%
COc1cc2ncnc(Nc3ccc4c(cnn4Cc4ccccc4)c3)c2cc1OC.Cl [GW282449A],100%,84%,100%,100%,100%,100%,100%,100%,91%,100%,87%,100%,100%,100%,100%,100%,97%,87%,6.7%,0%
Nc1ncnc2occ(-c3ccc(NC(=O)Nc4cc(C(F)(F)F)ccc4F)cc3)c12 [GW770249X],93%,70%,100%,100%,98%,78%,76%,100%,0%,1.3%,90%,96%,100%,100%,96%,100%,100%,86%,91%,89%
COc1cc2ncn(-c3cc(O[C@H](C)c4ccccc4Cl)c(C(N)=O)s3)c2cc1OC [GSK237701A],34%,78%,55%,81%,79%,77%,100%,100%,100%,74%,59%,91%,100%,100%,89%,92%,100%,68%,85%,64%
